Our source for the inhibition values is PubChem BioAssay.

Structures are written as SMILES.

Common to all, as to test: Peg3 promoter luciferase inhibitors, potency, dose response, cell-based, HeLa, CREF/GAPDH counter-screen panel (AID 624167)
Background: Counterscreens check selectivity or assay interference.

Assay [1] has as its target PEG-3 (UniProt Q6IN02). As to conditions: CREF/GAPDH counter-screens; HeLa PEG-Prom luciferase reporter, overnight, run 1, dose range 1, at 100 µM (top of the series) unless noted.
The target in assay [2] is PEG-3 (UniProt Q6IN02). As to conditions: CREF/GAPDH counter-screens; HeLa PEG-Prom luciferase reporter, overnight, run 2, dose range 1, at 100 µM (top of the series) unless noted.
Assay [3] relates to Rat fibroblasts (CREF). As to conditions: CREF/GAPDH counter-screens; run 1, dose range 1, at 100 µM (top of the series).
Assay [4] relates to Rat fibroblasts (CREF). The note with it: CREF/GAPDH counter-screens; run 2, dose range 1, at 100 µM (top of the series).

Chain of PEG-3 (Q6IN02 whole entry, looked up): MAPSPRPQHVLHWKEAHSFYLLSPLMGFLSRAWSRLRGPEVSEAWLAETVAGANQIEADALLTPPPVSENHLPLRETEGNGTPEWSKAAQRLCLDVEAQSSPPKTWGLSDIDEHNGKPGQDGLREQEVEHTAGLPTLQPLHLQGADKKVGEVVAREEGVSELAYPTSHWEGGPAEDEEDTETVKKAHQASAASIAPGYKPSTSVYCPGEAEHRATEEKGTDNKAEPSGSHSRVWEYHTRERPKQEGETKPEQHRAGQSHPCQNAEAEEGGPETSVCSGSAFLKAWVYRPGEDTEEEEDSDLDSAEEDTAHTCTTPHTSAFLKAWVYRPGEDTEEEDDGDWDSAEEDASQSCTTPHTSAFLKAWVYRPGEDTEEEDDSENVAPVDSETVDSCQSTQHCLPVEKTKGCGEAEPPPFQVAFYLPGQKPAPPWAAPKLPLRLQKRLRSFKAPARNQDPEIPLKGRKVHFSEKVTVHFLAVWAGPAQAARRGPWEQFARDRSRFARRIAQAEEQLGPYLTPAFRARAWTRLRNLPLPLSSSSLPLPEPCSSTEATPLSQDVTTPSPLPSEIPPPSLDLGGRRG

As usually defined, the inhibition is the relative decrease from the control value, in per cent. For the molecule `Cc1cc(C(=O)Nc2cccc(C(=O)O)c2)oc1C`, the inhibition in assay [1] came to 88.1%; in assay [2], 85.8%; in assay [3], 49.8%; in assay [4], 52.7%.
The corresponding values for `CCCSc1ccc2nc(-c3ccccc3)cn2c1` are 98.4%, 98.8%, 92.4% and 95.7%.
Turning to `CCN(CC)S(=O)(=O)c1cccc(C(=O)N/N=C(\C)c2ccc(O)cc2O)c1`, the inhibition in assay [1] worked out at 27.3%; in assay [2] it was 69.6%; in assay [3] it was 43.3%; in assay [4], 47.7%.
The corresponding values for `COc1cccc(/C=N/NC(=O)c2ccc(-c3ccccc3)cc2)c1O` are 81%, 79.7%, 69.8% and 67.6%.
With `COc1cc(/C=C2\SC(=Nc3ccccc3OC)NC2=O)ccc1O`, the inhibition in assay [1] is -37%; in assay [2], 89.3% [run 2, dose range 1, at 25 µM]; in assay [3], -38.3%; in assay [4], -20.9%.
The corresponding values for `O=C(COc1ccc2c(c1)CCC2)Nc1ccccn1` are 98.8%, 94.2%, 97.5% and 94.5%.
On to `Oc1c(I)cc(Cl)c2cccnc12`, for which the inhibition is 71.1% in assay [1], 41.4% in assay [2], 87% in assay [3] and 85.5% in assay [4].
The corresponding values for `COc1ccc2c(c1)sc1nc(-c3ccccc3)cn12` are 100%, 97.3%, 98.8% and 98.5%.
In the case of `COC1=CC(=O)c2c(ccc3ncnc(N)c23)C1=O`, the inhibition in assay [1] came to 102%; in assay [2], 99%; in assay [3] it was 101%; in assay [4], 100%.
Consider `Cc1ccc(-n2c(N)c(C(=O)Nc3c(C)n(C)n(-c4ccccc4)c3=O)c3nc4ccccc4nc32)cc1`, for which the inhibition worked out at 52.5% in assay [1], 62.7% in assay [2], 89.4% in assay [3] and 83.7% in assay [4].
Take `CCc1ccc(/C=C2\SC(=S)N(CCCC(=O)NC3=NCCS3)C2=O)cc1`: the inhibition turned out to be 96% in assay [1], 77.5% in assay [2], 0.087% in assay [3] and 7.65% in assay [4].
The corresponding values for `CN(C)S(=O)(=O)c1ccc(-c2csc(N/N=C/c3ccc(O)cc3)n2)cc1` are 99.1%, 101%, 97.4% and 98.8%.
Turning to `CC(=O)NC(c1ccc(N(C)C)cc1)c1cc(Cl)c2cccnc2c1O` (configuration not stated), the inhibition in assay [1] was 76.1%; in assay [2] it was 88.8%; in assay [3], -10.5%; in assay [4] it was 94.6%.
`Cc1cccc(C)c1NC(=O)c1nc(S(=O)(=O)Cc2ccccc2)ncc1Cl`: the inhibition came out at 102% in assay [1], 101% in assay [2], 99.2% in assay [3] and 99% in assay [4].
For the molecule `NC1=C(Br)C(=O)c2ncccc2C1=O`, the inhibition is 99.1% in assay [1], 101% in assay [2], 98.1% in assay [3] and 98.6% in assay [4].
`Cc1nc(C)c(C(=O)N/N=C/c2cc(Br)ccc2O)s1`: the inhibition was 101% in assay [1], 101% in assay [2], 52.7% in assay [3] and 46.2% in assay [4].
Take `CC1CC(C)C(=O)C(C(CC2CC(=O)NC(=O)C2)OC(=O)CC(=O)c2ccccc2)C1` (configuration not stated): the inhibition in assay [1] stood at 72.4%; in assay [2], 85.5%; in assay [3], 44.6%; in assay [4], 23.7%.
As for `CCc1ccn2cc(-c3ccc4c(c3)OCO4)nc2c1`, the inhibition is 96% in assay [1], 89.2% in assay [2], -17.6% in assay [3] and 97.5% in assay [4].
As for `N=c1n(CCN2CCCCC2)c2ccccc2n1CC(O)c1ccc(Cl)c(Cl)c1` (configuration not stated), the inhibition in assay [1] is 99.3%; in assay [2], 98.6%; in assay [3], 100%; in assay [4] it was 99.7%.
As for `O=C(N/N=C/c1c(O)ccc2ccccc12)c1ccc(CO)nc1`, the inhibition in assay [1] came out at 51.6%; in assay [2], 60.4%; in assay [3], 54%; in assay [4], 47.6%.
On to `O=C(N/N=C/c1ccc(Cl)c([N+](=O)[O-])c1)c1cc(-c2ccc3c4c(cccc24)CC3)n[nH]1`, for which the inhibition in assay [1] was 95.1% [run 1, dose range 1, at 50 µM]; in assay [2] it was 93.6%; in assay [3] it was -4.6%; in assay [4], 4.99%.
With `S=C(NN=C(c1ccccc1)c1ccccn1)N(Cc1ccccn1)Cc1ccccn1`, the inhibition in assay [1] was 102%; in assay [2] it was 102%; in assay [3] it was 97.9%; in assay [4], 98%.
Consider `Cc1cc(C)c2c(N)c(C(=O)Nc3ncc(C)s3)sc2n1`, for which the inhibition in assay [1] was determined as 90.9%; in assay [2], 98.2%; in assay [3], 99.2%; in assay [4], 98.9%.
The corresponding values for `Cc1ccc(/C=C2\SC(=S)N(CCCC(=O)NNC(=O)c3ccccc3O)C2=O)cc1` are 81.6%, 73.5%, 10.1% and 11%.
In the case of `CCCn1nc(C(=O)Nc2nc(-c3ccccn3)cs2)c2ccccc2c1=O`, the inhibition was 84.7% in assay [1], 80.4% in assay [2], 7.59% in assay [3] and 23.2% in assay [4].
As for `CC(=O)N1CCCC(c2cc(C(=O)Nc3ccccc3)no2)C1` (configuration not stated), the inhibition in assay [1] was determined as 100%; in assay [2] it was 90.2%; in assay [3], 93.1%; in assay [4] it was 92%.
For the molecule `Cc1cc(C)c(C)c(S(=O)(=O)N2CCN(C(=O)c3cc(=O)[nH]c4ccccc34)CC2)c1C`, the inhibition was 82.1% in assay [1], 83.8% in assay [2], 34.6% in assay [3] and 90.5% in assay [4].
The corresponding values for `CCCC(=O)NC(c1ccc(C(C)C)cc1)c1ccc2cccnc2c1O` (configuration not stated) are 95.6%, 82.8%, 17.4% and 7.77%.
As for `N=c1n(CC(=O)c2ccc([N+](=O)[O-])cc2)c2ccccc2n1Cc1ccc(Cl)cc1`, the inhibition in assay [1] amounted to 99.6%; in assay [2], 101%; in assay [3] it was 99.2%; in assay [4] it was 99.4%.
In the case of `O=C(O)c1ccc(N/N=C/c2ccc3nccnc3c2)cc1`, the inhibition was 101% in assay [1], 102% in assay [2], 58.2% in assay [3] and 45.3% in assay [4].
Turning to `CN(C)c1ccc(/C=C/c2ccc3c4ccccc4ccc3[n+]2-c2ccccc2)cc1`, the inhibition in assay [1] is 99.3%; in assay [2], 98.8%; in assay [3] it was 101%; in assay [4], 100%.
Take `CCCCC(=O)NC(c1ccccc1OC)c1ccc2cccnc2c1O` (configuration not stated): the inhibition is 67.7% in assay [1], 68.4% in assay [2], -8.76% in assay [3] and 5.38% in assay [4].
In the case of `COc1cccc(-c2sc3ccccc3c2-c2ccc(OCCN(C)C)cc2)c1`, the inhibition in assay [1] turned out to be 99.6%; in assay [2] it was 98.6%; in assay [3], 98.7%; in assay [4], 99.3%.
Regarding `COc1ccc(-c2cc3nc(C)n(N)c(=O)c3s2)cc1`, the inhibition was 99.2% in assay [1], 102% in assay [2], 99% in assay [3] and 98.9% in assay [4].
The corresponding values for `NS(=O)(=O)c1ccc(CCNc2nn3c(-c4ccc(F)c(Cl)c4)cnc3s2)cc1` are 66.9%, 74.3%, 28.6% and 14.8%.
On to `CCC(=O)NC(c1cccs1)c1cc(Cl)c2cccnc2c1O` (configuration not stated), for which the inhibition in assay [1] was 100%; in assay [2], 99.5%; in assay [3], 38.2%; in assay [4], 97.6%.
On to `Cc1cc(NC(c2cccnc2)c2ccc3cccnc3c2O)no1` (configuration not stated), for which the inhibition in assay [1] stood at 63.9%; in assay [2], 74%; in assay [3] it was 59.7%; in assay [4] it was 94.9%.
Turning to `O=C(Nc1nc2cc3c(cc2s1)OCCO3)c1ccco1`, the inhibition in assay [1] was 97.8%; in assay [2] it was 95.5%; in assay [3], 92.9%; in assay [4] it was 95.1%.
For the molecule `O=C(Nc1ccccc1)c1nc[nH]c1C(=O)NCCCCCCNC(=O)c1[nH]cnc1C(=O)Nc1ccccc1`, the inhibition was -14.1% in assay [1], 24.2% in assay [2], -4.97% in assay [3] and -1.9% in assay [4].
`COc1ccc(C(=O)NNC(=O)c2ccccn2)cc1`: the inhibition worked out at 102% in assay [1], 95.9% in assay [2], 100% in assay [3] and 98.5% in assay [4].
`Cc1ccc(C(=O)Nc2nc3ccccc3[nH]2)cc1`: the inhibition in assay [1] worked out at 89.8%; in assay [2] it was 88.1%; in assay [3] it was 99.2%; in assay [4], 98.7%.
The corresponding values for `CN=c1sc2c(n1C)C(=O)c1ccccc1C2=O` are 101%, 98.9%, 97.8% and 98.9%.
Take `CN=c1scc(-c2ccccc2F)n1/N=C/c1ccc[nH]1`: the inhibition in assay [1] came out at 98.7%; in assay [2], 99.8%; in assay [3] it was 100%; in assay [4], 100%.
